The results in this text go back to PubChem BioAssay (NCI).

Structures are written as SMILES. “And” between values parts separate entries of the source, which are not always exact repeats. Equal entries are not always repeated. The panel holds about 83,000 compounds, 20% with a hit somewhere; the sample as a whole holds those more often.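 Interpretation: 100, growth as untreated; towards 0, rising growth inhibition; 0, no net growth; 0 to -100, cell death. Compounds scoring below 10 were considered active.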 The source made the active and inactive calls.

Among the test systems are NCI-H23 lung; NCI-H522 lung; 786-0 renal; MDA-MB-231 breast; UACC-62 melanoma; LOX IMVI melanoma; CCRF-CEM leukemia; MOLT-4 leukemia; SR leukemia; OVCAR-8 ovarian; OVCAR-5 ovarian; OVCAR-4 ovarian; SK-OV-3 ovarian; IGROV1 ovarian; HS 578T breast; T-47D breast; SW-620 colon; MCF7 breast; HCT-116 colon; KM12 colon.
Holding throughout (test): NCI-60 one-dose screen, 48 h (100 = growth as untreated, 0 = no growth, -100 = all killed)
What all share (details): 10 µM

Take `CC1=C2C(=C[C@@](C)(COC(=O)c3ccc(S(=O)(=O)F)cc3)[C@@H]2O)C(=O)[C@](C)(O)C12CC2`: the growth in the experiment with NCI-H23 lung was -32.2% (active); in the experiment with NCI-H522 lung it was -64.5% (active); in the experiment with 786-0 renal it was -37.7% (active); in the experiment with MDA-MB-231 breast, -16.3% (active); in the experiment with UACC-62 melanoma, -77.1% (active); with LOX IMVI melanoma it was -40.2% (active). Moreover, the growth in the experiment with CCRF-CEM leukemia was 9.59% (active); in the experiment with MOLT-4 leukemia, 10.2% (inactive); in the experiment on SR leukemia, -0.78% (active); with OVCAR-8 ovarian it was -31.1% (active); in the experiment with OVCAR-5 ovarian, -12.4% (active); with OVCAR-4 ovarian, -33.5% (active). Further, the growth is -24.7% (active) in the experiment on SK-OV-3 ovarian; -13.9% (active) in the experiment on IGROV1 ovarian; -16% (active) in the experiment with HS 578T breast; 0.908% (active) with T-47D breast; -20.5% (active) with SW-620 colon; 1.68% (active) in the experiment on MCF7 breast. The growth in the experiment with HCT-116 colon is -4.41% (active); with KM12 colon, 7.74% (active).
With `C/C=C/CC(C)C(O)[C@H](NC(=O)[C@@H]1CCCN1C(=O)C(C)(C)NC(=O)CCCCCCCCC)C(=O)N[C@@](C)(CC)C(=O)N[C@@H](CCC(N)=O)C(=O)N[C@H](CCC(N)=O)C(=O)NC(C)(C)C(=O)NC(C)(C)C(=O)N[C@@H](CCC(N)=O)C(=O)N[C@H](CC(C)C)C(=O)N[C@H](CO)CC(C)C` (some centres undefined), the growth was 15.6% (inactive) and 49.3% (inactive) in the experiment on NCI-H23 lung; -32.9% (active) and -26.1% (active) in the experiment on NCI-H522 lung; -39.5% (active) and 25.2% (inactive) in the experiment on 786-0 renal; -32.1% (active) and 53.6% (inactive) in the experiment on MDA-MB-231 breast; -19.1% (active) and 54.4% (inactive) with UACC-62 melanoma; -57.3% (active) and 1.46% (active) in the experiment with LOX IMVI melanoma. The growth with CCRF-CEM leukemia is 14.7% (inactive) and 49.4% (inactive); in the experiment on MOLT-4 leukemia it was 18.8% (inactive) and 54.7% (inactive); with SR leukemia, -32.1% (active) and 8.34% (active); in the experiment with OVCAR-8 ovarian, 5.65% (active) and 38.4% (inactive); with OVCAR-5 ovarian, 2.04% (active) and 49.9% (inactive); with OVCAR-4 ovarian, 81% (inactive) and 87.9% (inactive). The growth with SK-OV-3 ovarian was 37.6% (inactive) and 80.8% (inactive); in the experiment on IGROV1 ovarian, 34% (inactive) and 72.2% (inactive); in the experiment on HS 578T breast it was -51.7% (active) and -15.4% (active); in the experiment with T-47D breast, 28.6% (inactive) and 52% (inactive); in the experiment with SW-620 colon, 38.1% (inactive) and 93% (inactive); in the experiment with MCF7 breast it was -2.63% (active) and 45.8% (inactive). The growth is 33.5% (inactive) and 78.4% (inactive) in the experiment with HCT-116 colon; -32.5% (active) and 10.3% (inactive) with KM12 colon.
As to `COc1cc2c(O[C@@H]3OC[C@H](OC(C)=O)[C@H](OC(C)=O)[C@H]3O)c3c(c(-c4ccc5c(c4)OCO5)c2cc1OC)C(=O)OC3`, the growth in the experiment on NCI-H23 lung is 46.3% (inactive); in the experiment on NCI-H522 lung it was 4.7% (active); with 786-0 renal it was 20% (inactive); in the experiment with MDA-MB-231 breast, 13.7% (inactive); with LOX IMVI melanoma, -53.7% (active); in the experiment on CCRF-CEM leukemia it was 20.1% (inactive). In addition, the growth with MOLT-4 leukemia was 13.7% (inactive); in the experiment on SR leukemia, 2.16% (active); in the experiment with OVCAR-8 ovarian, 24.3% (inactive); with OVCAR-5 ovarian, 73% (inactive); in the experiment with OVCAR-4 ovarian, 51.4% (inactive); with SK-OV-3 ovarian, 23.8% (inactive). The growth was 47.9% (inactive) with IGROV1 ovarian; 60.3% (inactive) in the experiment with HS 578T breast; -2.78% (active) with T-47D breast; 14.1% (inactive) in the experiment with SW-620 colon; 36.9% (inactive) in the experiment with MCF7 breast; 9.2% (active) with HCT-116 colon. Moreover, the growth with KM12 colon was 27.8% (inactive).
Consider `CC(C)=CCc1c2c(c(O)c3c1O[C@]14C(=C[C@@H]5C[C@H]1C(C)(C)O[C@@]4(C/C=C(/C)C(=O)O)C5=O)C3=O)C=CC(C)(C)O2`, for which the growth is -45.4% (active) in the experiment on NCI-H23 lung; -70.9% (active) with NCI-H522 lung; -82.7% (active) in the experiment with 786-0 renal; -56.1% (active) with MDA-MB-231 breast; -69.4% (active) in the experiment with UACC-62 melanoma; -95.6% (active) with LOX IMVI melanoma. Moreover, the growth is -1.96% (active) in the experiment with CCRF-CEM leukemia; -15.6% (active) in the experiment with MOLT-4 leukemia; -3.62% (active) with SR leukemia; -59.4% (active) in the experiment with OVCAR-8 ovarian; -80.5% (active) in the experiment with OVCAR-5 ovarian; -63.6% (active) in the experiment with OVCAR-4 ovarian. Also, the growth is -38.9% (active) in the experiment with SK-OV-3 ovarian; -55.2% (active) in the experiment with IGROV1 ovarian; -11.1% (active) with HS 578T breast; -40.7% (active) in the experiment with T-47D breast; -75.1% (active) in the experiment on SW-620 colon; -61% (active) in the experiment on MCF7 breast. The growth was -71.5% (active) in the experiment with HCT-116 colon and -73.4% (active) in the experiment with KM12 colon.
Regarding `COc1cc2c(O[C@@H]3OC[C@H](O)[C@H](O)[C@H]3O)c3c(c(-c4ccc5c(c4)OCO5)c2cc1OC)C(=O)OC3`, the growth in the experiment with NCI-H23 lung is 72.8% (inactive); with NCI-H522 lung, 13.5% (inactive); in the experiment with 786-0 renal, 78.9% (inactive); with MDA-MB-231 breast, 22.9% (inactive); with UACC-62 melanoma it was 20.8% (inactive); in the experiment on LOX IMVI melanoma it was -57.7% (active). The growth was 46.6% (inactive) in the experiment on CCRF-CEM leukemia; 110% (inactive) in the experiment with MOLT-4 leukemia; 14.5% (inactive) in the experiment on SR leukemia; 22% (inactive) in the experiment on OVCAR-8 ovarian; 39.4% (inactive) in the experiment on OVCAR-5 ovarian; 74% (inactive) in the experiment with OVCAR-4 ovarian. Further, the growth with SK-OV-3 ovarian is 69.1% (inactive); in the experiment on IGROV1 ovarian, 53% (inactive); in the experiment with HS 578T breast, 91.1% (inactive); in the experiment on T-47D breast it was 18.2% (inactive); in the experiment on SW-620 colon, 68.8% (inactive); in the experiment with MCF7 breast, 71.2% (inactive). For the same molecule, the growth was 29.1% (inactive) in the experiment with HCT-116 colon and 71.6% (inactive) in the experiment with KM12 colon.
As for `C/C=C\C(=O)O[C@@H]1CC2O[C@@H]3C=C(C)C(=O)C[C@]3(C)[C@]1(C)[C@]21CO1`, the growth was -21.3% (active) in the experiment on NCI-H23 lung; -18.4% (active) in the experiment with NCI-H522 lung; -20.2% (active) in the experiment on 786-0 renal; -21.1% (active) in the experiment on MDA-MB-231 breast; -27.2% (active) in the experiment with UACC-62 melanoma; -56.3% (active) in the experiment with LOX IMVI melanoma. In addition, the growth in the experiment on CCRF-CEM leukemia is -12.8% (active); in the experiment with MOLT-4 leukemia, -26.4% (active); with SR leukemia, -13.1% (active); in the experiment with OVCAR-8 ovarian it was 0.288% (active); in the experiment with OVCAR-5 ovarian, -3.51% (active); in the experiment with OVCAR-4 ovarian, -12.2% (active). Further, the growth is -15.1% (active) in the experiment with SK-OV-3 ovarian; 1.08% (active) in the experiment with IGROV1 ovarian; -2.98% (active) in the experiment with HS 578T breast; -24% (active) in the experiment on T-47D breast; 0.59% (active) in the experiment with SW-620 colon; 0.933% (active) in the experiment with MCF7 breast. The growth is -29.4% (active) with HCT-116 colon and 3.28% (active) in the experiment on KM12 colon.
